Reference: PubChem BioAssay (NCI)
Compounds without any hit were thinned out: in the full panel of roughly 79,000, 15% have a hit. Calls of active or inactive are those of the source. No stated cut-off is given here; in the data, active means growth inhibition above about 70%; inactive means the rest.

Assays:
[1] = NCI Yeast Anticancer Drug Screen. Data for the rad52 strain (AID 147);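 further: 0% = growth of vehicle-treated control cultures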; settings: S. cerevisiae rad52 mutant growth inhibition, hits give high values
Outline: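 Here a repair-compromised yeast strain receives each compound; its growth is then quantified and normalised to vehicle-only controls.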

[2] = NCI Yeast Anticancer Drug Screen. Data for the wt1 strain (AID 149);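 further: 0% = growth of vehicle-treated wt1 cultures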; settings: S. cerevisiae wt1 strain (SPY 50644) growth inhibition, hits give high values
Outline: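 Each compound is tested on wt1 yeast and the loss of growth versus vehicle gives the inhibition value.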

[3] = NCI Yeast Anticancer Drug Screen. Data for the rad50EPP+ strain (AID 151);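 further: 0% = growth of vehicle-treated control cultures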; settings: S. cerevisiae rad50 mutant strain, hits give high values
Outline: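 Read-out is yeast growth inhibition relative to vehicle; cells used were the rad50EPP+ strain.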

[4] = NCI Yeast Anticancer Drug Screen. Data for the mgt1 strain (AID 153); settings: S. cerevisiae mgt1 mutant growth inhibition, hits give high values
Outline: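 Measured: inhibition of mgt1 yeast growth by compound, normalized to vehicle-treated cultures.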

[5] = NCI Yeast Anticancer Drug Screen. Data for the rad50 strain (AID 155);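 further: 0% = growth of vehicle-only cultures of the same strain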; settings: S. cerevisiae rad50 strain growth inhibition, hits give high values
Outline: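 Vehicle-treated cultures provide the reference for the growth inhibition reported for compound-exposed, repair-deficient yeast.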

[6] = NCI Yeast Anticancer Drug Screen. Data for the mec2-1 strain (AID 157); settings: S. cerevisiae mec2-1 strain, hits give high values
Outline: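 Using mec2-1 yeast: add compound, measure growth, express inhibition versus vehicle-treated cultures.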

[7] = NCI Yeast Anticancer Drug Screen. Data for the rad14 strain (AID 159);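 further: 0% = growth of vehicle-treated control cultures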; settings: S. cerevisiae rad14 strain growth inhibition, hits give high values
Outline: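 Inhibition of growth is reported for a repair-deficient yeast mutant following compound treatment, calculated relative to cultures that received vehicle.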

[8] = NCI Yeast Anticancer Drug Screen. Data for the sgs1 mgt1 strain (AID 161);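 further: 0% = growth of cultures given vehicle only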; settings: S. cerevisiae sgs1 mgt1 strain, hits give high values
Outline: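 Growth of a repair-deficient yeast mutant was monitored after compound treatment and expressed as inhibition relative to vehicle-treated cultures.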

[9] = NCI Yeast Anticancer Drug Screen. Data for the CLN2oe strain (AID 163);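 further: 0% = growth of vehicle-only control cultures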; settings: S. cerevisiae CLN2oe strain, hits give high values
Outline: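 Whole-cell yeast growth assay. A strain engineered for altered cell-cycle control received compound, and inhibition relative to vehicle-treated cultures was recorded.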

[10] = NCI Yeast Anticancer Drug Screen. Data for the cln2 rad14 strain (AID 165);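 further: 0% = growth equal to vehicle treated cultures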; settings: S. cerevisiae cln2 rad14 strain, hits give high values
Outline: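 Yeast strain cln2 rad14, bearing defects in cell cycle control and DNA repair, serves as the test system; values reflect growth inhibition compared with vehicle.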

[11] = NCI Yeast Anticancer Drug Screen. Data for the bub3 strain (AID 167); settings: S. cerevisiae bub3 mutant strain, hits give high values
Outline: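 Mutant yeast screening strain plus compound; vehicle-treated cultures serve as the 0% inhibition reference.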

[12] = NCI Yeast Anticancer Drug Screen. Data for the wt2 strain (AID 169); settings: S. cerevisiae wt2 strain growth inhibition, hits give high values
Outline: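 Treated yeast vs. vehicle-treated yeast: growth inhibition determined.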

[13] = NCI Yeast Anticancer Drug Screen. Data for the mlh1 strain (AID 171);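 further: 0% = growth of vehicle-treated control cultures of the same strain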; settings: S. cerevisiae mlh1 strain growth inhibition, hits give high values
Outline: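 A yeast strain with a defined genetic lesion serves as the test organism. Cultures receive compound or vehicle, and growth is measured.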

[14] = NCI Yeast Anticancer Drug Screen. Data for the sgs1 strain (AID 173);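 further: 0% = growth of vehicle-only control cultures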; settings: S. cerevisiae sgs1 mutant, hits give high values
Outline: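 A genetically defined yeast mutant is incubated with the test compound, and its growth is compared to that of the same strain given vehicle.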

[15] = NCI Yeast Anticancer Drug Screen. Data for the mlh1 rad18 strain (AID 175); settings: S. cerevisiae mlh1 rad18 strain growth inhibition, hits give high values
Outline: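 Steps: expose repair-defective yeast to compound; measure growth; express inhibition against vehicle-treated controls.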

[16] = NCI Yeast Anticancer Drug Screen. Data for the rad18 strain (AID 177); settings: S. cerevisiae rad18 mutant growth inhibition, hits give high values
Outline: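 Measured value is growth inhibition of a yeast strain bearing a DNA repair alteration, referenced to vehicle-treated cells.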

[17] = at 5.0 µM (retest, dose inferred, filed as 0.5)
[18] = at 50.0 µM (retest, dose inferred, filed as 5.0)

Measured: growth inhibition

C/C(=N\NC(=S)N1CCCCC1)c1cccc(C)n1
active: [1]; at 3.7 µM 91% | [1]; at 11.0 µM 97% | [1]; at 33.0 µM 99% | [1]; at 100.0 µM 99% | [2]; at 3.7 µM 95% | [2]; at 11.0 µM 98% | [2]; at 33.0 µM 99% | [2]; at 100.0 µM 99% | [3]; at 11.0 µM 95% | [3]; at 33.0 µM 99% | [3]; at 100.0 µM 99% | [4]; at 3.7 µM 94% | [4]; at 11.0 µM 99% | [4]; at 33.0 µM 99% | [4]; at 100.0 µM 98% | [5]; at 3.7 µM 94% | [5]; [17] 89% | [5]; at 11.0 µM 98% | [5]; at 33.0 µM 98% | [5]; [18] 100% | [5]; at 50.0 µM 89.7% | [5]; at 100.0 µM 98% | [6]; at 3.7 µM 92% | [6]; [17] 86% | [6]; at 11.0 µM 96% | [6]; at 33.0 µM 99% | [6]; [18] 100% | [6]; at 50.0 µM 92.2% | [6]; at 100.0 µM 99% | [7]; at 3.7 µM 97% | [7]; at 11.0 µM 99% | [7]; at 33.0 µM 100% | [7]; at 100.0 µM 99% | [8]; [17] 81% | [8]; [18] 99% | [8]; at 50.0 µM 85.8% | [9]; at 3.7 µM 94% | [9]; at 11.0 µM 99% | [9]; at 33.0 µM 100% | [9]; at 100.0 µM 99% | [10]; [17] 93% | [10]; [18] 99% | [10]; at 50.0 µM 90.7% | [11]; at 3.7 µM 87% | [11]; [17] 93% | [11]; at 11.0 µM 99% | [11]; at 33.0 µM 99% | [11]; [18] 99% | [11]; at 50.0 µM 89.2% | [11]; at 100.0 µM 99% | [12]; at 3.7 µM 94% | [12]; at 11.0 µM 97% | [12]; at 33.0 µM 98% | [12]; at 100.0 µM 99% | [13]; at 3.7 µM 92% | [13]; at 11.0 µM 96% | [13]; at 33.0 µM 96% | [13]; at 100.0 µM 96% | [14]; at 3.7 µM 91% | [14]; at 11.0 µM 98% | [14]; at 33.0 µM 98% | [14]; at 100.0 µM 98% | [15]; [17] 81% | [15]; [18] 99% | [15]; at 50.0 µM 86.2% | [16]; at 3.7 µM 90% | [16]; at 11.0 µM 98% | [16]; at 33.0 µM 98% | [16]; at 100.0 µM 97%
inactive: [1]; at 1.2 µM -4% | [2]; at 1.2 µM 41% | [3]; at 1.2 µM -8% | [3]; at 3.7 µM 38% | [4]; at 1.2 µM 49% | [5]; at 1.2 µM 23% | [6]; at 1.2 µM 39% | [7]; at 1.2 µM 45% | [9]; at 1.2 µM 50% | [11]; at 1.2 µM 21% | [12]; at 1.2 µM -10% | [13]; at 1.2 µM 1% | [14]; at 1.2 µM 9% | [16]; at 1.2 µM 7%

O=c1c2ccccc2ncn1COCc1ccccc1
active: [8]; at 50.0 µM 89.5% | [10]; [18] 75% | [11]; [18] 88% | [11]; at 50.0 µM 74.3%
inactive: [1]; at 1.2 µM -4% | [1]; at 3.7 µM 3% | [1]; at 11.0 µM -22% | [1]; at 33.0 µM -16% | [1]; at 100.0 µM 2% | [2]; at 1.2 µM -2% | [2]; at 3.7 µM -19% | [2]; at 11.0 µM -11% | [2]; at 33.0 µM -13% | [2]; at 100.0 µM 8% | [3]; at 1.2 µM -31% | [3]; at 3.7 µM -30% | [3]; at 11.0 µM -28% | [3]; at 33.0 µM -21% | [3]; at 100.0 µM 8% | [4]; at 1.2 µM -17% | [4]; at 3.7 µM -14% | [4]; at 11.0 µM -11% | [4]; at 33.0 µM 1% | [4]; at 100.0 µM 21% | [5]; at 1.2 µM -10% | [5]; at 3.7 µM 2% | [5]; [17] 14% | [5]; at 11.0 µM 3% | [5]; at 33.0 µM 9% | [5]; [18] 19% | [5]; at 50.0 µM 1.9% | [5]; at 100.0 µM 23% | [6]; at 1.2 µM -12% | [6]; at 3.7 µM -15% | [6]; [17] 14% | [6]; at 11.0 µM -11% | [6]; at 33.0 µM 2% | [6]; [18] 15% | [6]; at 50.0 µM -6.6% | [6]; at 100.0 µM 26% | [7]; at 1.2 µM -13% | [7]; at 3.7 µM 0% | [7]; at 11.0 µM -15% | [7]; at 33.0 µM -6% | [7]; at 100.0 µM 5% | [8]; [17] 13% | [8]; [18] 69% | [9]; at 1.2 µM -26% | [9]; at 3.7 µM -15% | [9]; at 11.0 µM -12% | [9]; at 33.0 µM -20% | [9]; at 100.0 µM -9% | [10]; [17] 12% | [10]; at 50.0 µM 52.4% | [11]; at 1.2 µM -20% | [11]; at 3.7 µM -18% | [11]; [17] 7% | [11]; at 11.0 µM -7% | [11]; at 33.0 µM 29% | [11]; at 100.0 µM 58% | [12]; at 1.2 µM -16% | [12]; at 3.7 µM -3% | [12]; at 11.0 µM -7% | [12]; at 33.0 µM -3% | [12]; at 100.0 µM 15% | [13]; at 1.2 µM 0% | [13]; at 3.7 µM 12% | [13]; at 11.0 µM -4% | [13]; at 33.0 µM 6% | [13]; at 100.0 µM 27% | [14]; at 1.2 µM -49% | [14]; at 3.7 µM -34% | [14]; at 11.0 µM -37% | [14]; at 33.0 µM -21% | [14]; at 100.0 µM -7% | [15]; [17] 18% | [15]; [18] 30% | [15]; at 50.0 µM -22.1% | [16]; at 1.2 µM -3% | [16]; at 3.7 µM -5% | [16]; at 11.0 µM 3% | [16]; at 33.0 µM 9% | [16]; at 100.0 µM 26%
